The list is not random: actives were taken first. Their share in the collection is about 1.2%.
PKA-R2B activ – activates the human PKA-R2B holoenzyme complex; AID 504700; activation, % at 11.4 µM; 340,000 tested, 0.079% active; P22694+P31323; PKA-R2B holoenzyme dissociation, Cy5-IP20 fluorescence polarization; R2B truncated from residue 108, S112A mutant; 0% DMSO only, 100% 113 µM cGMP;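 active means activation above a cutoff set at the mean over all compounds plus 3 SD, cut at about 18% in these data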;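 further: higher means more holoenzyme dissociation and a rise in polarization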
PKA-R1A activ – activators of PKA-R1A complex; 340,000 tested, 0.083% active; activation, % at 11.4 µM; PKA-R1A dissociation, Cy5-IP20 fluorescence polarization; scaled: DMSO 0%, 113 µM cGMP 100%; P00514+P68181;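 active means percent activation above the mean of all tested compounds plus 3 SD, cut at about 19% in these data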;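 further: higher means more PKAc released from R1A so a rise in polarization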
PG9 Ab binder – binds the HIV-1 gp120 antibody PG9 | inhibition, % at 6.7 µM | 360,000 tested, 0.43% active | TR-FRET gp120-PG9 antibody binding; in the data active means inhibition above about 8.5%
NR1D1 modulator – Rev-erb alpha (human) modulation | 370,000 tested, 0.79% active | P20393 | AID 1259318 | Rev-erbα–FITC-DNA binding, fluorescence polarization, 90 min | activity, % at 10 µM;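 active means activity above about 14%, limit read from the data; passing the limit was not always enough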;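 further: 0% = DMSO wells with 35 nM protein and 100% = DMSO wells with 750 nM protein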
Target sequence (P20393 whole entry, looked up): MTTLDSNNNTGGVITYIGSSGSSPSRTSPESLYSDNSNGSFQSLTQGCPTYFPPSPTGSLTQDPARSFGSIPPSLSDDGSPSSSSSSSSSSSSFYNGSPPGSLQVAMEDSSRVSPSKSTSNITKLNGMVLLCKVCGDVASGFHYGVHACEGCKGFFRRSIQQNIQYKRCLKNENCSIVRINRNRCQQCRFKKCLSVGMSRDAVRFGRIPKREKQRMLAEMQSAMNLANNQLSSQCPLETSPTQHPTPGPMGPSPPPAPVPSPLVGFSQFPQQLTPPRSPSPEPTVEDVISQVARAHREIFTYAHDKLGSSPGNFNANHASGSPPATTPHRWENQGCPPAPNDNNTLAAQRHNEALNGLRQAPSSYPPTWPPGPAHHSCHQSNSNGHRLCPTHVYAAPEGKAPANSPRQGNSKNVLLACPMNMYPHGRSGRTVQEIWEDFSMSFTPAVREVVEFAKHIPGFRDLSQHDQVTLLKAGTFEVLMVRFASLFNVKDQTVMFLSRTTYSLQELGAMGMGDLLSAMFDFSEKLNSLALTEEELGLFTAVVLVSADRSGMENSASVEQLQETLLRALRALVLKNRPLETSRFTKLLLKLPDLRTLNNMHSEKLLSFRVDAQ
Rev-erbA confirm – confirmation of modulators of human Rev-erb alpha DNA binding; AID 1259319; activation, % at 25 µM; Rev-erb alpha FITC-DNA binding, fluorescence polarization, 90 min; shares compounds with NR1D1 modulator; 3,000 tested, 61% active;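 active means activation at or above a set limit, or at least 3 SD above the negative control mean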;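 further: 0% = 35 nM protein with DMSO and 100% = 750 nM protein high control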
RORg counter – RORgamma DNA-binding activity, dose-response counter-screen. purified RORgamma protein-FITC-DNA binding, fluorescence polarization. shares compounds with NR1D1 modulator. 910 tested, 8% active. IC50, µM;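 active means Compounds whose fitted half-maximal concentration for disrupting protein-DNA binding is below 10 micromolar; the record names Rev-erb in its text, so the target is in doubt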
* hit, by the source's call; i = inactive; nt = no result given.

SMILES	PKA-R2B activ	PKA-R1A activ	PG9 Ab binder	NR1D1 modulator	Rev-erbA confirm	others
C[C@@H](O[Si](c1ccccc1)(c1ccccc1)C(C)(C)C)[C@H]1C(=O)N[C@H](Cc2cn(S(=O)(=O)c3ccccc3)c3ccccc23)C(=O)N1C	nt	nt	nt	3.2	nt
Cc1cc(NC(=O)CSc2nc3c(cc2C#N)CCCC3)no1	10.6	-2.4	0.3	35.4*	25.9*
CC(=O)c1cccc(NC(=O)Cn2nc(-c3ccc(Cl)cc3)ccc2=O)c1	-4.6	-1.9	0.3	23.3*	12.4
CCN(c1ccc(NC(=O)CCc2nc3sc4c(c3c(=O)[nH]2)CCCC4)cc1)C(C)C	4.7	3.5	-0.4	-6.4	nt
Cc1ccc(C(=O)NC2CCCCN(Cc3ccccc3C)C2=O)cc1 (stereo not given)	nt	nt	nt	0.3	nt
COC(=O)[C@]12C[C@H](CC(=O)NCC34CC5CC(CC(C5)C3)C4)C(=O)N(Cc3ccccc3)C1=C[C@H](COCc1ccccc1)O[C@@H]2C	nt	nt	nt	-4.0	nt
Cc1ccc(-c2csc3nnc(SCC(=O)Nc4nsc(-c5ccccc5)n4)n23)cc1	-12.4	-5.0	-1.2	-1.0	nt
COc1ccc(Cn2ccc3ccc(-c4ccc5ccn(C(=O)c6ccccc6OC)c5c4)cc32)cc1	nt	nt	nt	70.6*	62.9*	RORg counter=>40
O=C(Nc1c(-c2ccc(F)c(F)c2)nc2ncccn12)C1CC1	nt	nt	nt	0.9	nt
O=C(c1ccccc1)c1nn(-c2cccc(Cl)c2)c2nc(-c3ccccc3)cc(=O)n12	-2.0	-7.5	-0.5	24.1*	13.9
COC(=O)/C=c1/sc2nc3ccccc3n2c1=O	-3.0	3.8	1.5	3.4	nt
CC(C)(O/N=C(\C(=O)N[C@@H]1C(=O)N2C(C(=O)O)=C(C[n+]3ccccc3)CSC12)c1csc(N)n1)C(=O)O (stereo not given in full)	nt	nt	nt	1.5	nt
CCOc1ccc(NC(=O)c2cc(-c3ccc(Cl)cc3)nc3ccccc23)cc1	nt	nt	nt	5.7	nt
Cc1ccc2nc(-c3ccc(NC(=O)CSc4nnc(-c5ccccc5)n4Cc4ccco4)cc3)sc2c1	nt	nt	nt	16.0	nt
CC[n+]1c(/C=C/c2c[nH]c3ccccc23)ccc2cc(C)ccc21	nt	nt	-13.6	125.7*	101.8*	RORg counter=>40
c1cnc2cc3c(cc2n1)C1CNCC3C1	nt	nt	nt	-8.7	nt
O=C(Nc1ccnc(-c2cccnc2)n1)c1ccc(Cl)cc1	8.1	-3.1	-1.0	45.1*	41.0*	RORg counter=>40
CCOc1ccc(C(C)=O)cc1COC(=O)c1cc([N+](=O)[O-])ccc1N1CCOCC1	-12.5	-12.1	0.4	13.7*	-3.3
O=C(NCCN1CCC(Cc2ccccc2)CC1)C1CCCN(S(=O)(=O)c2ccc(Br)s2)C1 (stereo not given)	nt	nt	nt	-1.5	nt
COc1ccc2oc(C(=O)Nc3ccccc3N3CCOCC3)c(C)c2c1	-3.0	-4.0	2.2	29.5*	9.0
C=CCn1c(SCC(=O)NCc2ccco2)nc2sc3c(c2c1=O)CCCC3	0.2	-1.3	-0.9	-2.5	nt
N#Cc1c(N)oc(-c2cccs2)c1-c1cccs1	1.2	-10.0	3.0	24.3*	33.8*
COc1cc(C(=O)Nc2cccc(-c3nc4ncccc4o3)c2C)cc(OC)c1OC	0.3	5.6	2.2	2.7	nt
CC1CC(=O)N(c2ccc(NCCc3ccc(O)cc3)c([N+](=O)[O-])c2)C1=O (stereo not given)	-1.4	-6.8	-0.4	18.9*	6.7
COc1cc(/C=C/c2noc(-c3ccccc3O)n2)cc(OC)c1OC	-10.7	4.0	-0.2	51.0*	24.6*
SMILES	PKA-R2B activ	PKA-R1A activ	PG9 Ab binder	NR1D1 modulator	Rev-erbA confirm	others
O=C(NC1CCCCN(Cc2cccc(C(F)(F)F)c2)C1=O)c1ccc(COc2ccccc2)cc1 (stereo not given)	nt	nt	nt	-6.2	nt
Cc1nn(C)c(C)c1NC(=O)CSc1nc(-c2ccccc2F)nc2c1cnn2-c1ccccc1	-5.0	-2.1	-0.8	41.7*	62.5*	RORg counter=>40
C[n+]1ccc2[nH]c3ccccc3c2c1	nt	nt	0.5	-0.5	nt
S=C(Nc1ccccc1Br)OCCN1CCCC12CCC(c1ccccc1)CC2 (stereo not given)	nt	nt	nt	0.9	nt
CCCN(CC1CC1)C(=O)CNc1nnnn1-c1ccccc1	nt	nt	nt	-2.0	nt
COc1ccc(C(=O)Nc2ccc(-c3ccc(NC(=O)c4ccc(OC)cc4)c(OC)c3)cc2OC)cc1	-3.3	-4.5	-0.1	28.8*	5.0
C[C@H]1COc2c3ccc(I)cc3nn21	nt	nt	nt	1.8	nt
O=C(CN1C(=O)c2ccccc2C1=O)N1CCN(c2nnc(-c3ccccc3)c3ccccc23)CC1	4.4	-9.6	5.4	29.5*	7.8
O=C(CCCCCn1c(=S)[nH]c2cc3c(cc2c1=O)OCO3)N1CCN(Cc2ccccc2)CC1	-7.5	-5.0	4.2	16.8	nt
CC1NC(=O)c2cc3ccccc3cc2-n2c1nc1cc(F)ccc1c2=O (stereo not given)	2.4	-13.3	0.3	5.2	nt
COC(=O)c1ccccc1NC(=O)NCc1cccnc1	0.1	-4.6	0.3	2.1	nt
COC(=O)c1cc2c(c3c4cc(F)ccc4n(S(=O)(=O)c4cccc(C)c4)c13)C(=O)N(Cc1ccc(N(C)C)cc1)C2	nt	nt	-0.7	27.0*	0.6
COc1ccc(NC(=O)CSc2nc(C)c3c(c2C#N)CCCC3)cc1	7.0	6.2	-0.4	-0.3	nt
CCN(CC)C(=O)Cn1c(C)c(/C=C/c2cc[n+](C)cc2)c2ccccc21	-7.6	-8.4	-14.3	157.8*	138.5*	RORg counter=>40
C=CCN1C(=O)[C@@H](CC(=O)N2CCCC2)[C@]2(C(=O)OCC)CCCCC/C=C/12	nt	nt	nt	10.0	nt
Clc1nc2c(-c3ccccc3)nnn2c2ccccc12	6.4	5.4	0.5	83.0*	68.1*	RORg counter=>40
O=C(OCC#CCSc1nnc(-c2ccccc2F)o1)c1ccc(F)cc1	nt	nt	nt	-7.8	nt
Cc1nn(-c2ccccc2)c(C)c1NC(=O)COC(=O)c1cc(Br)ccc1O	-11.2	9.9	-0.7	31.3*	13.1
COc1ccc(CCn2c(-c3ccc(F)cc3)nc3c(c(=O)c4ccccc4n3C)c2=O)cc1OC	nt	nt	1.1	41.0*	15.8
O=C(NCC(c1ccccc1)c1ccccc1)[C@H](Cc1c[nH]c2ccccc12)NC1(C(=O)NC2CCCCC2)CCCCCC1	nt	nt	nt	-3.3	nt
COc1ccc(Nc2nc(C)nc3c2nnn3Cc2ccccc2Cl)c(OC)c1	-3.0	-2.0	-1.1	21.0*	8.8
FC(F)(F)c1cc(-c2ccccc2)nc2nc(N3CCOCC3)sc12	-6.2	-9.1	1.1	24.5*	8.5
O=c1ccc2c(-c3ccccc3)c3ccc(O)cc3oc-2c1	3.8	-10.6	-3.1	101.9*	99.5*	RORg counter=>40
CCN(C(=O)[C@H]1CC(=O)O[C@@H]1c1ccccc1)c1ccccc1	nt	nt	nt	-0.8	nt
CCOC(=O)c1sc2nc(C)nc(NCc3ccc(F)cc3)c2c1C	-6.5	-3.1	0.4	0.8	nt
O=S(=O)(/N=C(/Nc1nc2ccccc2s1)c1ccccc1)c1ccc(F)cc1	-2.3	-14.7	1.5	19.1*	-3.1
